Inconclusive results are not listed. The source made the active and inactive calls. Unless noted, calls come from the whole dose curve.
Columns and labels:
[1] = qHTS assay to identify small molecule antagonists of the vitamin D receptor (VDR) signaling pathway - cell viability counter screen (AID 743225; active = well fitted curve in the direction sought with a large enough effect in the repeat runs; an effect the other way counts as inactive or inconclusive; note: % is set by controls: 0 for no effect and ±100 for the full control effect; nearly all actives have a fitted effect of over 50% in size)
Outline: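 Luminescent cell viability (CellTiter-Glo) in VDR-bla HEK 293T cells after 16 h compound exposure at 37C in the presence of 3 nM final 1-alpha,25-dihydroxy vitamin D3.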

[2] = qHTS assay to identify small molecule agonists of the NFkB signaling pathway (AID 1159509; active = well fitted curve in the direction sought with a large enough effect in the signal ratio in the repeat runs, not every such curve was filed as active; the % refers to the signal ratio; note: series mostly up to about 61 µM; % is set by controls: 0 for no effect and ±100 for the full control effect)
Outline: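 After overnight attachment, reporter cells received test compounds, DMSO or positive controls and were incubated 5 hr at 37 C. FRET substrate was then added for 1.5 hr at room temperature before dual-emission fluorescence reading.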

[3] = qHTS assay to identify small molecule agonists of the NFkB signaling pathway - cell viability counter screen (AID 1159515); note: series mostly up to about 61 µM; % is set by controls: 0 for no effect and ±100 for the full control effect; nearly all actives have a fitted effect of over 55% in size
Outline: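 Viability in NFkB-bla ME-180 cells was measured by CellTiter-Glo luminescence, 30 min room temperature, in wells already treated 5 hr with compounds and read for reporter FRET.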

[4] = qHTS assay to identify small molecule agonists of the endoplasmic reticulum stress response signaling pathway (AID 1159516; active = well fitted activation curve with a large enough effect in the signal ratio in the repeat runs, not every such curve was filed as active; the % refers to the signal ratio; note: % is set by controls: 0 for no effect and ±100 for the full control effect)
Outline: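 ER stress element reporter (bla) in HeLa. 1,500 cells/well, overnight attachment; 5 hr compound; 2 hr RT substrate; dual-emission fluorescence.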

[5] = qHTS assay to identify small molecule agonists of the endoplasmic reticulum stress response signaling pathway - cell viability counter screen (AID 1159517);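 note: HeLa cells carrying an ER stress response element beta-lactamase reporter; series mostly up to about 61 µM; % is set by controls: 0 for no effect and ±100 for the full control effect; nearly all actives have a fitted effect of over 50% in size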
Outline: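 Counter-screen wells were identical to the reporter wells. Cells were plated at 1,500 per well and dosed for 5 hr, then read for luminescence 30 min after CellTiter-Glo addition.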

[6] = qHTS assay to identify small molecule antagonists of the retinoid-related orphan receptor gamma (ROR-gamma) signaling pathway - cell viability counter screen (AID 1159520; active = well fitted curve in the direction sought with a large enough effect in the repeat runs; an effect the other way counts as inactive or inconclusive; note: % is set by controls: 0 for no effect and ±100 for the full control effect; nearly all actives have a fitted effect of over 50% in size)
Outline: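 Tet-on ROR gamma CHO cells were given compounds for 2 hr, then doxycycline hyclate at 1 uM final, and incubated 16 hr at 37 C. Viability was measured as ATP content by CellTiter-Glo luminescence.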

[7] = qHTS assay to identify small molecule agonists of the AP-1 signaling pathway - cell viability counter screen (AID 1159525); note: nearly all actives have a fitted effect of over 55% in size
Outline: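 AP-1-bla ME-180 cells in Opti-MEM with 0.5% dialyzed FBS, compound exposure 5 h at 37 C in 15-point titration. Viability read in the same wells as ATP content by CellTiter-Glo luminescence, normalised to tetra-n-octylammonium bromide and DMSO controls.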

[8] = qHTS assay to identify small molecule agonists of the AP-1 signaling pathway (AID 1159526); note: % is set by controls: 0 for no effect and ±100 for the full control effect
[9] = qHTS assay to identify small molecule agonists of the vitamin D receptor (VDR) signaling pathway - cell viability counter screen (AID 743224; active = well fitted curve in the direction sought with a large enough effect in the repeat runs; an effect the other way counts as inactive or inconclusive; note: series mostly up to about 63 µM; % is set by controls: 0 for no effect and ±100 for the full control effect; nearly all actives have a fitted effect of over 50% in size)
Outline: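 VDR-bla cell line, quantitative HTS format; 16 h compound incubation (37C, 5% CO2); ATP-based CellTiter-Glo luminescence measured in the reporter assay wells.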

[10] = biological target: Nuclear receptor ROR-gamma (Homo sapiens) (UniProt P51449); experiment: qHTS assay to identify small molecule antagonists of the retinoid-related orphan receptor gamma (ROR-gamma) signaling pathway (AID 1159521; active = well fitted curve in the direction sought with a large enough effect in the repeat runs; an effect the other way counts as inactive or inconclusive)
Outline: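 CHO cells expressing RORγ under a TET-on promoter, luciferase under RORE control. Dox 1 uM final, 16 h; compounds added 2 h prior. Luminescence decrease measured.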

CN(C)CCCO[C@@H]1[C@H]2OC(C)(C)O[C@H]2O[C@@H]1C(O)CO (stereo not given in full)
inactive: outcome [1] | outcome [2] | outcome [3] | outcome [4] | outcome [5] | outcome [6] | outcome [7] | outcome [8]

CC(C)[C@H]1CC[C@H](C)C[C@@H]1O
inactive: outcome [9] | outcome [1] | outcome [2] | outcome [3] | outcome [4] | outcome [5] | outcome [6] | outcome [7] | outcome [8]

CSc1cnccn1
inactive: outcome [9] | outcome [1] | outcome [2] | outcome [3] | outcome [4] | outcome [5] | outcome [6] | outcome [7] | outcome [8]

C[C@]12CCC(=O)C=C1CC[C@H]1[C@@H]3CC[C@](O)(C(=O)CO)[C@@]3(C)C[C@H](O)[C@@]12F
inactive: outcome [9] | outcome [1] | outcome [2] | outcome [3] | outcome [4] | outcome [5] | outcome [6] | outcome [7] | outcome [8]

C=C(C)C1CC=C(C)C(=O)C1 (stereo not given)
inactive: outcome [1] | outcome [2] | outcome [3] | outcome [4] | outcome [5] | outcome [6] | outcome [10] | outcome [7] | outcome [8]

N#Cc1ccccc1O
inactive: outcome [9] | outcome [1] | outcome [2] | outcome [3] | outcome [4] | outcome [5] | outcome [6] | outcome [7] | outcome [8]

NCc1ccc(S(N)(=O)=O)cc1
inactive: outcome [9] | outcome [2] | outcome [3] | outcome [4] | outcome [5] | outcome [6] | outcome [7] | outcome [8]

CC(C)OC(=O)CCC(=O)OC(C)C
inactive: outcome [9] | outcome [1] | outcome [2] | outcome [3] | outcome [4] | outcome [5] | outcome [6] | outcome [10] | outcome [7] | outcome [8]

C=CCN1C[C@H](C(=O)N(CCCN(C)C)C(=O)NCC)C[C@@H]2c3cccc4[nH]cc(c34)C[C@H]21
inactive: outcome [9] | outcome [1] | outcome [2] | outcome [3] | outcome [4] | outcome [5] | outcome [6] | outcome [10] | outcome [7] | outcome [8]

CCCC(CC)c1ccccc1 (stereo not given)
inactive: outcome [9] | outcome [1] | outcome [2] | outcome [3] | outcome [4] | outcome [5] | outcome [6] | outcome [7] | outcome [8]

[O-][n+]1cccc(/C(Cl)=N/OC[C@@H](O)CN2CCCCC2)c1
inactive: outcome [9] | outcome [1] | outcome [2] | outcome [3] | outcome [4] | outcome [5] | outcome [6] | outcome [10] | outcome [7] | outcome [8]

CC12CCC(C1)C(C)(C)C2O (stereo not given)
inactive: outcome [1] | outcome [2] | outcome [3] | outcome [4] | outcome [5] | outcome [6] | outcome [10] | outcome [7] | outcome [8]

N[C@@H](CSCCCO)C(=O)O
inactive: outcome [9] | outcome [1] | outcome [2] | outcome [3] | outcome [4] | outcome [5] | activity, negative = cytotoxicity [6] 0.802% [at 19 µM] | viability change, negative = cytotoxic [7] 8.07% [at 15.8 µM] | activation [8] 5.26% [at 15.8 µM]

CC(=O)CCC1=C(C)CCCC1(C)C
inactive: outcome [1] | outcome [2] | outcome [3] | outcome [4] | outcome [5] | outcome [6] | outcome [10] | outcome [7] | outcome [8]

Cc1ccc(C)c([N+](=O)[O-])c1
inactive: outcome [9] | outcome [1] | outcome [2] | outcome [3] | outcome [4] | outcome [5] | outcome [6] | outcome [7] | outcome [8]

CC(C)Nc1ccccc1
inactive: outcome [9] | outcome [1] | outcome [2] | outcome [3] | outcome [4] | outcome [5] | outcome [6] | outcome [7] | outcome [8]

CCC[C@@H]1C[C@@H](C(=O)N[C@@H]([C@H]2O[C@H](SC)[C@H](O)[C@@H](O)[C@H]2O)[C@@H](C)O)N(C)C1
inactive: outcome [9] | outcome [1] | outcome [2] | outcome [3] | outcome [4] | outcome [5] | outcome [6] | outcome [7] | outcome [8]

C=CC(=O)CCCCC
inactive: outcome [9] | outcome [2] | outcome [3] | outcome [4] | outcome [5] | outcome [6] | outcome [7] | outcome [8]

CC1=C(C(=O)O)N2C(=O)[C@@H](NC(=O)[C@H](N)c3ccccc3)[C@H]2SC1
inactive: outcome [9] | outcome [1] | outcome [2] | outcome [3] | outcome [4] | outcome [5] | outcome [6] | outcome [7] | outcome [8]

Cc1ccccc1C(N)=O
inactive: outcome [9] | outcome [2] | outcome [3] | outcome [4] | outcome [5] | outcome [6] | outcome [7] | outcome [8]

CO/N=C(/C(=O)N[C@@H]1C(=O)N2C(C(=O)[O-])=C(C[n+]3ccn4ncccc43)CS[C@H]12)c1nsc(N)n1
inactive: outcome [9] | outcome [1] | outcome [2] | outcome [3] | outcome [4] | outcome [5] | outcome [6] | outcome [10] | outcome [7] | outcome [8]

Cc1c(Cl)cccc1Cl
inactive: outcome [9] | outcome [1] | outcome [2] | outcome [3] | outcome [4] | outcome [5] | outcome [6] | outcome [7] | outcome [8]

CCCCOCC(C)O (stereo not given)
inactive: outcome [9] | outcome [1] | outcome [2] | outcome [3] | outcome [4] | outcome [5] | outcome [6] | outcome [10] | outcome [7] | outcome [8]

O=C(CCCl)NCCc1ccccc1
inactive: outcome [9] | outcome [1] | outcome [2] | outcome [3] | outcome [4] | outcome [5] | outcome [6] | outcome [10] | outcome [7] | outcome [8]

OC[C@@H](O)C(O)[C@@H](O)CO (stereo not given in full)
inactive: outcome [9] | outcome [2] | outcome [3] | outcome [4] | outcome [5] | outcome [6] | outcome [7] | outcome [8]

O=C(O)CONC(=O)c1ccccc1
inactive: outcome [9] | outcome [2] | outcome [3] | outcome [4] | outcome [5] | outcome [6] | outcome [7] | outcome [8]

O=C(Cn1ccnc1[N+](=O)[O-])NCc1ccccc1
inactive: outcome [9] | outcome [2] | outcome [3] | outcome [4] | outcome [5] | outcome [6] | outcome [7] | outcome [8]

CC1(C)Cc2cccc(N)c2O1
inactive: outcome [1] | outcome [2] | outcome [3] | outcome [4] | outcome [5] | outcome [6] | outcome [10] | outcome [7] | outcome [8]

N#Cc1cscn1
inactive: outcome [9] | outcome [1] | outcome [2] | outcome [3] | outcome [5] | outcome [6] | outcome [10] | outcome [7] | outcome [8]

c1ccc2cnccc2c1
inactive: outcome [9] | outcome [1] | outcome [2] | outcome [3] | outcome [5] | outcome [6] | outcome [10] | outcome [7] | outcome [8]

O=C1NC(c2ccccc2)(c2ccccc2)C(=O)N1COP(=O)(O)O
inactive: outcome [9] | outcome [2] | outcome [4] | outcome [5] | outcome [6] | outcome [10] | outcome [7] | outcome [8]

CCCCCCCCCCCCCBr
inactive: outcome [9] | outcome [2] | outcome [3] | outcome [5] | outcome [6] | outcome [7] | outcome [8]

CC(C)CCOC(=O)c1ccccc1
inactive: outcome [9] | outcome [1] | outcome [2] | outcome [3] | outcome [5] | outcome [6] | outcome [10] | outcome [7] | outcome [8]

Fc1ccccc1
inactive: outcome [9] | outcome [2] | outcome [4] | outcome [5] | outcome [6] | outcome [10] | outcome [7] | outcome [8]

C=CCCCC
inactive: outcome [9] | outcome [1] | outcome [2] | outcome [3] | outcome [5] | outcome [6] | outcome [7] | outcome [8]

Nc1nc(-c2ccccc2)c(Br)c(=O)[nH]1
inactive: outcome [9] | outcome [2] | outcome [3] | outcome [5] | outcome [6] | outcome [7] | outcome [8]

Cc1c(NC(=O)c2cccnc2)c(=O)n(-c2ccccc2)n1C
inactive: outcome [9] | outcome [2] | outcome [3] | outcome [5] | outcome [6] | outcome [10] | outcome [7] | outcome [8]

CCCCC1CCC(O)CC1 (stereo not given)
inactive: outcome [9] | outcome [2] | outcome [4] | outcome [5] | outcome [6] | outcome [10] | outcome [7] | outcome [8]

C/C=C(\C)C(C)=O
inactive: outcome [9] | outcome [2] | outcome [3] | outcome [5] | outcome [6] | outcome [10] | outcome [7] | outcome [8]

COC(=O)/C=C\C(=O)O
inactive: outcome [9] | outcome [2] | outcome [3] | outcome [5] | outcome [6] | outcome [10] | outcome [7] | outcome [8]

CCCC(=O)OC/C=C(\C)CCC=C(C)C
inactive: outcome [9] | outcome [2] | outcome [4] | outcome [5] | outcome [6] | outcome [10] | outcome [7] | outcome [8]

CCCCCC(C)O (stereo not given)
inactive: outcome [9] | outcome [1] | outcome [2] | outcome [3] | outcome [5] | outcome [6] | outcome [7] | outcome [8]

COc1ccc2c(c1)c1c3n2CCN(C)C3=NCC1
inactive: outcome [9] | outcome [1] | outcome [2] | outcome [3] | outcome [5] | outcome [6] | outcome [10] | outcome [7] | outcome [8]

CN(C)C(C)(C)CO
inactive: outcome [9] | outcome [1] | outcome [2] | outcome [3] | outcome [5] | outcome [6] | outcome [10] | outcome [7] | outcome [8]

CNCCS(=O)(=O)O
inactive: outcome [9] | outcome [1] | outcome [2] | outcome [3] | outcome [5] | outcome [6] | outcome [10] | outcome [7] | outcome [8]

CCCSSCCC
inactive: outcome [9] | outcome [1] | outcome [2] | outcome [3] | outcome [5] | outcome [6] | outcome [10] | outcome [7] | outcome [8]

OCCN1CCOCC1
inactive: outcome [9] | outcome [1] | outcome [2] | outcome [3] | outcome [5] | outcome [6] | outcome [10] | outcome [7] | outcome [8]

CC1CC(=O)CC(C)(C)C1 (stereo not given)
inactive: outcome [9] | outcome [1] | outcome [2] | outcome [3] | outcome [5] | outcome [6] | outcome [7] | outcome [8]

C#CCN[C@@H]1CCc2ccccc21
inactive: outcome [9] | outcome [1] | outcome [2] | outcome [3] | outcome [5] | outcome [6] | outcome [10] | outcome [7] | outcome [8]

CC1c2ccccc2CN1NC(=O)c1ccc(Cl)c(S(N)(=O)=O)c1 (stereo not given)
inactive: outcome [9] | outcome [1] | outcome [2] | outcome [3] | outcome [5] | outcome [6] | outcome [10] | outcome [7] | outcome [8]
